Experimental findings from PubChem BioAssay are described below.

One experiment deals with Albumin (Bos taurus) (UniProt P02769). Put plainly: compounds binding labelled BSA control protein – biochemical, small-molecule microarray, Alexa647 label, 635/667 nm fluorescence, artefact control for SMM control protein annotation, profiling panel (AID 1118).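 Also: score merges 667 nm emission intensity and signal-to-noise per printed compound spot.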 The note with it: BSA-A647 binding, fluorescence 635 nm, higher = more signal.
A short description of experiment [1]: probe aXIP binding to arrayed compounds – biochemical, NeuroSMM set, 635/667 nm fluorescence, primary screen (AID 1119).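 Also: probe is the protein aXip251-270 applied at 1 µg/mL to compound-printed slides; binding of probe to printed compounds measured as 667 nm fluorescence plus signal to noise.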 Particulars: small-molecule microarray, higher = more signal, called active from +8 up or from −8 down.
Experiment [2] can be described thus: probe aNOTCH3 binding on compound microarray – biochemical, small-molecule microarray, 635/667 nm fluorescence, primary screen (AID 1120).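 Also: probe is a biotin-tagged antibody raised against NOTCH3 rather than NOTCH3 protein; score merges spot fluorescence near 667 nm with spot signal to noise.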 The note with it: higher = more signal.
Experiment [3] is described as follows: probe aNOTCH2 binding on compound microarray – biochemical, small-molecule microarray, 635/667 nm fluorescence, primary screen (AID 1121).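 Also: score merges feature fluorescence read at 667 nm with its signal to noise.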 The note with it: higher = more signal.
In experiment [4] the target is Carbonic anhydrase 2 (Homo sapiens) (UniProt P00918). The experiment can be described thus: compounds binding carbonic anhydrase 2 – biochemical, small-molecule microarray, Alexa647-labelled CAII, profiling panel (AID 1122). The note with it: CAII-A647 binding fluorescence, higher = more signal.
Experiment [5] is described as follows: COS7 lysate on small-molecule microarray, probe aHis, 635 nm (AID 1123).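 Also: z-score combines 667nm fluorescence intensity with signal-to-noise per printed compound spot.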 Particulars: COS7 cell lysate, fluorescence, higher = more signal.
Experiment [6] can be described thus: probe aLAP1 signal on lysate-treated microarray – cell lysate, small-molecule microarray, COS7 lysate, primary screen (AID 1124).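 Also: lysate comes from COS7 cells expressing LAP1 and is applied at 0.3 µg/mL; score merges spot fluorescence near 667 nm with signal-to-noise over triplicate slides.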 Particulars: probe aLAP1, fluorescence, higher = more signal.
The next experiment relates to Sam68 (KHDRBS1). The experiment can be described thus: compounds binding KHDRBS1 protein – biochemical, small-molecule microarray, 635 nm fluorescence, primary screen (AID 1125).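 Also: score merges 667 nm channel intensity with signal to noise over triplicate slides.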 Particulars: higher = more signal.
Experiment [7] deals with Chordin-like protein 2 (CHRDL2). Put plainly: compounds binding chordin-like 2 – biochemical, small-molecule microarray, 635 nm fluorescence, primary screen (AID 1126).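 Also: printed compound slides probed with Chrdl2 protein at 4 µg/mL for 1 h at 4 C; score merges 667 nm emission intensity with signal to noise over three replicate slides.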 The note with it: fluorescence 635 nm, higher = more signal.
The target in experiment [8] is Concanavalin-A (Canavalia ensiformis) (UniProt P02866). The experiment can be described thus: compounds binding concanavalin A lectin – biochemical, small-molecule microarray, Alexa647 label, 635 nm, artefact control for SMM control protein annotation, primary screen (AID 1127).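 Also: z combines 667 nm emission intensity with signal-to-noise across three replicate slides.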 Particulars: ConA-A647 binding fluorescence, higher = more signal.
Experiment [9] in a line: compounds binding Alexa647 anti-His antibody – biochemical, small-molecule microarray, 635 nm fluorescence, artefact control for SMM control protein annotation, primary screen (AID 1128).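 Also: score merges feature fluorescence with signal-to-noise for each printed compound spot.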 The note with it: higher = more signal.
In experiment [10] the test system is Human papillomavirus type 1a E7 protein (residues 1-88). Put plainly: HPV1a E7 small-molecule binders, primary screen, biochemical, small-molecule microarray, residues 1-88, 635 nm (AID 1129). The note with it: small-molecule microarray binding, fluorescence 635 nm; higher = more signal.
Experiment [11] addresses Focal adhesion kinase 1 (Homo sapiens) (UniProt Q05397). The experiment can be described thus: PTK2 protein binding on printed compound slides – biochemical, small-molecule microarray, 635/667 nm fluorescence, BSA, DTT, primary screen (AID 1130).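 Also: composite of spot emission at 667 nm and signal to noise over triplicate slides.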 Particulars: 635 nm fluorescence, higher = more signal.
The test system of experiment [12] is Fibrinogen (Alexa647-labelled). The experiment can be described thus: Alexa647-fibrinogen binding to printed small molecules – biochemical, small-molecule microarray, 635/667 nm fluorescence, artefact control for SMM control-protein annotation, profiling panel (AID 1131).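 Also: z-score merges 667 nm fluorescence with per-spot signal-to-noise over triplicate slides.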 The note with it: fibrinogen-A647 binding fluorescence, higher = more signal.
The target in experiment [13] is Follistatin (Homo sapiens) (UniProt P19883). Put plainly: FST protein binding to printed compounds – biochemical, small-molecule microarray, 635/667 nm fluorescence, primary screen (AID 1132). Particulars: 635 nm fluorescence, higher = more signal.
Experiment [14] concerns the target Fibroblast growth factor 2 (Homo sapiens) (UniProt P09038). Put plainly: basic fibroblast growth factor binding to printed compounds – biochemical, small-molecule microarray, 635/667 nm fluorescence, primary screen (AID 1133). Particulars: FGF2, fluorescence 635/667, higher = more signal.
Experiment [15] is described as follows: JC-1 mitochondrial potential readout, lung cancer cells – cell-based, A549, JC-1 fluorescence, basal, 24 h, 100 nL, profiling panel (AID 1138).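 Also: A549 lung adenocarcinoma cells under basal conditions with no added stimulus; test concentration not given here.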 The note with it: higher = more signal.
In another experiment the test system is Lefty1. The experiment can be described thus: Lefty1 protein binding to printed compounds – biochemical, small-molecule microarray, 635/667 nm fluorescence, primary screen (AID 1139). Particulars: fluorescence 635/667, higher = more signal.
Experiment [16] concerns wheat germ agglutinin (Triticum aestivum), Alexa647-labelled. The experiment can be described thus: Alexa647-WGA lectin binding to printed small molecules – biochemical, small-molecule microarray, 635/667 nm fluorescence, artefact control for SMM control-protein annotation, profiling panel (AID 1140).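 Also: score merges 667 nm feature emission with signal to noise over triplicate slides.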 The note with it: WGA-A647 binding, 635 nm fluorescence, higher = more signal.

Experiment [17] deals with Luciferin 4-monooxygenase (Photinus pyralis) (UniProt P08659). The experiment can be described thus: inhibition of purified Photinus pyralis luciferase – biochemical, luminescence, purified enzyme, 2006 set, primary screen (AID 1141).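 Also: cell-free assay with purified firefly luciferase at 100 ng per well in PBS; test concentration not given here.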 Particulars: purified firefly luciferase, SteadyGlo luminescence, 30 min; higher = more signal, called active from +8 up or from −8 down.

Active and inactive are the calls of the source.

Concanavalin-A (Canavalia ensiformis), sequence (P02866 whole entry, looked up): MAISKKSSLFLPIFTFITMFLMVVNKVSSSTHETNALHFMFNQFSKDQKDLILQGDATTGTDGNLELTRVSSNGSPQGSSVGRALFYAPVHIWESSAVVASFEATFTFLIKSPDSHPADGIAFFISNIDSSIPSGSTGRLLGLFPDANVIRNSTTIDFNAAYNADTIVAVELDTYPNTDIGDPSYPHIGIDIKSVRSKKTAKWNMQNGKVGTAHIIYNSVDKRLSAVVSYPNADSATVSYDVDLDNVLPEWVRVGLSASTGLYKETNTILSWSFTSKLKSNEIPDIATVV
Luciferin 4-monooxygenase (Photinus pyralis), sequence (P08659 whole entry, looked up): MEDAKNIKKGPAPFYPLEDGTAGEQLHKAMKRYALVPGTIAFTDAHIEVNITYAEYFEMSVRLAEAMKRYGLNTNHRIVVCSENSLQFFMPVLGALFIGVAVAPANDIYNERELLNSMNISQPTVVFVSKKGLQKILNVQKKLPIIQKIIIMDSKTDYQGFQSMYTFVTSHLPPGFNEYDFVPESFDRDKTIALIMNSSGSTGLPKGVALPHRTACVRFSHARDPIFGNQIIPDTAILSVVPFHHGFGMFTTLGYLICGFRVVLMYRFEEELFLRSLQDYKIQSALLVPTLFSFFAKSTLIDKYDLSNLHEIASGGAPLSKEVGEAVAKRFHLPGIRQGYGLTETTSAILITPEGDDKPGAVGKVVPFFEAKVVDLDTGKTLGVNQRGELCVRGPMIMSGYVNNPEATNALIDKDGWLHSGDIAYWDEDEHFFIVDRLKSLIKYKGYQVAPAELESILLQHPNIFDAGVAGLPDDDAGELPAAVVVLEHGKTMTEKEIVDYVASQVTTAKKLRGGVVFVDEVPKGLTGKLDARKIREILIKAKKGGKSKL
Fibroblast growth factor 2 (Homo sapiens), sequence (P09038 whole entry, looked up): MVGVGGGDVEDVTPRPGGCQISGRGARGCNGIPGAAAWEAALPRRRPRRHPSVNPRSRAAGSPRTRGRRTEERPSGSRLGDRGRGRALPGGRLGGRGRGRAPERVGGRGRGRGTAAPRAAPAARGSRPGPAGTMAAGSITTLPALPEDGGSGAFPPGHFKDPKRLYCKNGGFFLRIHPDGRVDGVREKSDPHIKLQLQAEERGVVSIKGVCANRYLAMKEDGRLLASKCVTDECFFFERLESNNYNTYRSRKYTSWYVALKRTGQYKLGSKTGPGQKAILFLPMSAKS
Focal adhesion kinase 1 (Homo sapiens), sequence (Q05397 whole entry, looked up): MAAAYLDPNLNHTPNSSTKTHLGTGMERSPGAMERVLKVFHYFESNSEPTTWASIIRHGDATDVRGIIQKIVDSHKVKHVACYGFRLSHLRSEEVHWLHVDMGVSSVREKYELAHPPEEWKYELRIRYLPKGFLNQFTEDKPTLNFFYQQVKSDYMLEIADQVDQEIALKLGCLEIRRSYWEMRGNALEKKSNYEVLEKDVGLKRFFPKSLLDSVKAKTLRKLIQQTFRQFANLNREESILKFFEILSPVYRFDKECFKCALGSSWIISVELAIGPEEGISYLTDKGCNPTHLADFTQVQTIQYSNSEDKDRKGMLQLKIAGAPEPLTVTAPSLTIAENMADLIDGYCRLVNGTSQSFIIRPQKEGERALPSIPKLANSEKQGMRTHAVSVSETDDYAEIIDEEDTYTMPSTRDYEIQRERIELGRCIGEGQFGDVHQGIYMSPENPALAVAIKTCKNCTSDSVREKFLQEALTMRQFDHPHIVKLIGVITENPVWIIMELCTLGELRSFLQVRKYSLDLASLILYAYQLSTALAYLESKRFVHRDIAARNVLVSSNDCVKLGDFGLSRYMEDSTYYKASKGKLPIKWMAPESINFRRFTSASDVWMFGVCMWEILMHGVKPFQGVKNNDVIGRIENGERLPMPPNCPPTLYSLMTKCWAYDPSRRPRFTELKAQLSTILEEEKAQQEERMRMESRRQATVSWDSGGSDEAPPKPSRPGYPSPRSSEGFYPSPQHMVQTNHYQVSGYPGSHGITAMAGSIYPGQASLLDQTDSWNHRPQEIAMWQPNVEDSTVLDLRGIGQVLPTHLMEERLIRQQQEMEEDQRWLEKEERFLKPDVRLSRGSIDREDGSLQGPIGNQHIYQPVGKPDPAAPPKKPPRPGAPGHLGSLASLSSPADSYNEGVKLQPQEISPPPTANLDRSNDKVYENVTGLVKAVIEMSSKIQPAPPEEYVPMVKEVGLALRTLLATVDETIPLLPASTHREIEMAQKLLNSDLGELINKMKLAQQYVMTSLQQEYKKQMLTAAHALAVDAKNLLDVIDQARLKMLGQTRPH
Albumin (Bos taurus), sequence (P02769 whole entry, looked up): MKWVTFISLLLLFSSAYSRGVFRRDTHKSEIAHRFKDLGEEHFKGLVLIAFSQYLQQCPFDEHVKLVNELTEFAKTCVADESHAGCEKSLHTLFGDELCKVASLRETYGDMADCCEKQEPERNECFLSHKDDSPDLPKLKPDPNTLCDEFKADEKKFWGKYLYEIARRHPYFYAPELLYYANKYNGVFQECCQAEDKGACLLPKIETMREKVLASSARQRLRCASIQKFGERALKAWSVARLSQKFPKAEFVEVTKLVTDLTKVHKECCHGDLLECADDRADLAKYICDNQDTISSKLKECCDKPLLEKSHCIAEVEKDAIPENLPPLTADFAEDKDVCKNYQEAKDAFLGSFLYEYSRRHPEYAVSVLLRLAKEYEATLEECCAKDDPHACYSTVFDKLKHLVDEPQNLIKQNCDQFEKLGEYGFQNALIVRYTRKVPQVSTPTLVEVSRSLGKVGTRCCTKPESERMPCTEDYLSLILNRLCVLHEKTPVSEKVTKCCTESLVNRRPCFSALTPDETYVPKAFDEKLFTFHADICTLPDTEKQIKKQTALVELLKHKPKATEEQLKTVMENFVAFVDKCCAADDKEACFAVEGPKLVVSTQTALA
Follistatin (Homo sapiens), sequence (P19883 whole entry, looked up): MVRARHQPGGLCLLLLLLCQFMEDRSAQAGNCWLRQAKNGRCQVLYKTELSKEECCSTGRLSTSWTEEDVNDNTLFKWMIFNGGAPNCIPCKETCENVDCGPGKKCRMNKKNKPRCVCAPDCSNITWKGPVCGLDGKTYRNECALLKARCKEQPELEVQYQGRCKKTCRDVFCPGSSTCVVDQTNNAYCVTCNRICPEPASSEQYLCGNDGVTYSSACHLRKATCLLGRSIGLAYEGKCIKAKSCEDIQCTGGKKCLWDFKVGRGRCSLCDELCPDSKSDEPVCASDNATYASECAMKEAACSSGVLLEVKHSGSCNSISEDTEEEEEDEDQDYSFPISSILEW

Turning to `COCCOC(=O)N1C(=O)[C@@]2(c3ccccc31)[C@H](C(=O)N1CCN(c3ncccn3)CC1)[C@H]1C(=O)O[C@H](c3ccccc3)[C@H](c3ccccc3)N1[C@@H]2c1ccccc1OCCO`, the composite z-score with Albumin (Bos taurus) was -0.448; in experiment [2], 0.102; in experiment [3], -0.118; in experiment [4], 0.506; in experiment [5] it was 1.19; in [6] it was 1.37. Further, the composite z-score was 1.28 with Sam68 (KHDRBS1); 0.761 in experiment [7]; 1.05 in experiment [8]; 0.724 in experiment [9]; 1.18 in [10]; 0.382 in experiment [11]. Also, the composite z-score is 0.867 in experiment [12]; 1.15 in experiment [13]; 0.606 in [14]; 1.02 in the experiment on Lefty1; 0.272 in experiment [16]. Moreover, the composite Z-score in experiment [1] was 0.196 (inactive). Moreover, the z-score in experiment [15] was -0.531; in [17], -0.0896 (inactive).

For the compound `Cc1ccccc1C(O)C1C=CC2C(=O)N(c3ccccc3)C(=O)C2N1Nc1ccccc1` (stereo not given), the composite z-score is 0.944 with Albumin (Bos taurus); 0.312 in experiment [2]; -0.0485 in [3]; 0.781 in [4]; 2.94 in experiment [5]; 0.0139 in experiment [6]. Further, the composite z-score with Sam68 (KHDRBS1) is 1.29; in experiment [7], -0.147; in experiment [8], 1.14; in experiment [9], 1.53; in [10] it was 1.25; in experiment [11], 0.969. In addition, the composite z-score in [12] was 1.03; in [13], 1.3; in experiment [14] it was 0.0635; in the experiment on Lefty1, 0.55; in experiment [16] it was 1.33. For the same compound, the composite Z-score in experiment [1] is 0.738 (inactive). Moreover, the figures for the z-score in experiment [15] and in experiment [17] were -0.128 and -0.818 (inactive), respectively.

Consider `C#CCN1[C@@H](Cc2ccccc2)C(=O)O[C@H](Cc2ccccc2)[C@@H]1/C=C/C1CC1`, for which the composite z-score in the experiment with Albumin (Bos taurus) was -0.215; in experiment [2] it was 0.0999; in experiment [3], -0.126; in experiment [4], 0.486; in experiment [5] it was 0.92; in experiment [6], -0.103. The composite z-score in the experiment with Sam68 (KHDRBS1) is 0.713; in experiment [7], 0.646; in experiment [8], -0.741; in [9], 1.3; in [10], 1.01; in [11] it was 0.0423. The composite z-score in [12] is -0.287; in experiment [13], 1.27; in experiment [14], 0.43; with Lefty1, 1.1; in [16] it was 0.884. For the same compound, the composite Z-score in [1] was 0.196 (inactive). Besides, the z-score in experiment [15] was 4.04; in experiment [17] it was -0.415 (inactive).

`C=C(CCCC)/C(=C/C[C@@H](OC(C)=O)c1ccc(CO)o1)c1cnc2ccccc2c1`: the composite z-score in the experiment with Albumin (Bos taurus) was 0.333; in experiment [2] it was 0.185; in experiment [3], -0.0684; in [4], 0.476; in experiment [5], 1.45; in [6] it was 1.17. Moreover, the composite z-score with Sam68 (KHDRBS1) turned out to be 1.3; in experiment [7], 1.03; in experiment [8], 0.875; in experiment [9], 1.12; in [10], 1.21; in experiment [11], 0.119. Further, the composite z-score in experiment [12] was found to be 0.948; in [13], 1.31; in experiment [14], 1.54; in the experiment with Lefty1, 1.51; in [16] it was 1.27. Further, the composite Z-score in experiment [1] is -0.117 (inactive). In addition, the figures for the z-score in experiment [15] and in experiment [17] were -0.587 and -3.09 (inactive), respectively.

As to `O=C1O[C@@H](c2ccccc2)[C@@H](c2ccccc2)N2[C@@H](c3ccc(OCCO)cc3)[C@]3(C(=O)Nc4ccc(C#CC5(O)CCCCCC5)cc43)[C@@H](C(=O)Nc3nc4ccccc4s3)[C@H]12`, the composite z-score with Albumin (Bos taurus) is 0.691; in experiment [2], 0.0169; in [3], -0.0664; in experiment [4], 0.608; in experiment [5], 2.31; in [6], 0.36. Further, the composite z-score worked out at 1.29 with Sam68 (KHDRBS1); 0.583 in experiment [7]; 1.01 in [8]; 0.0141 in experiment [9]; 1.24 in [10]; 0.676 in experiment [11]. For the same compound, the composite z-score in experiment [12] was 0.964; in experiment [13] it was 1.33; in experiment [14], 1.54; in the experiment on Lefty1, 1.22; in experiment [16], 1.09. Further, the composite Z-score in [1] is -0.144 (inactive). In addition, the z-score in [15] was -2.12; in experiment [17] it was -2.6 (inactive).
